Results: PubChem BioAssay (NCATS)
Results filed as inconclusive are left out. The source made the active and inactive calls. The call rests on the fitted dose curve; in most records, active means well fitted inhibition curve with a large enough effect; inconclusive means small, poorly fitted or top-dose-only effect, or effect the other way; inactive means flat fitted curve, though single readings scatter.

Test: qHTS for Inhibitors of Plasmodium falciparum (CP250) proliferation (AID 504320)
Conditions: P. falciparum CP250 in erythrocytes, SYBR Green DNA, 72 h; series mostly up to 6.7 µM; activity change, negative = inhibition: at the top concentration
Text: Plasmodium falciparum is a virulent malarial parasite that kills 1-2 million people worldwide each year. Malaria not only inflicts tremendous suffering and morbidity on the human population, but has dramatically influenced the course of civilization with profound sociological and economic implications (Shah, S. 2010). Transmitted by mosquitoes, the sporozoite form of the parasite enters the blood stream to infect hepatocytes, where they become merozoites that infect red blood cells (erythrocytes). Within erythrocytes, merozoites begin a […] cycle of growth and division, after which the parasite is released to infect new red blood cells. Gametocytes, which form within erythrocytes as well, circulate in the bloodstream and are ingested by the mosquito, thereby completing the life cycle (see CDC website). To profile malarial lines for differential chemical responses and to identify inhibitors of malarial growth, an assay that measures P. falciparum growth and replication within erythrocytes was employed. This assay uses a DNA binding fluorescent dye (SYBR Green) to detect parasite DNA following cell lysis. Because mature erythrocytes lack DNA, only Plasmodium-derived DNA is detected. The P. falciparum line cp250, derived from a malarial isolate from Cambodia, (Mu, J., et al. 2010) was added to the panel of lines, Dd2, HB3, 7G8 and GB4 in this study. Laboratory of Assay Development and Screening Technology [ADST] and NIH Chemical Genomics Center [NCGC] Boston University, Chemistry Department, Center for Chemical Methodology and Library Development [CMLD-BU] NIH National Institute of Allergy and Infectious Diseases [NIAID]
ADST Assay Protocol Summary: The 1536-well SYBR Green viability assay was based on the method of Bennett et al (2004) and described previously in 1536-well format (Yuan J., et al. 2009). For screening 3 ul culture medium was dispensed into 1536 well black clear bottom plates (Aurora Biotechnologies) using a Multidrop Combi (Thermo Fisher Scientific Inc.), 23 nL compounds in DMSO were added by a pin transfer (Cleveland, P.H. and Koutz, P.J, 2005) using a pin tool-based delivery system (Kalypsys), and 5 ul of erythrocytes infected with P. falciparum one of five lines (cp250, Dd2, HB3, 7G8 or GB4, 0.3% parasitemia, 2.5% hematocrit final concentration) were added. The plates were incubated at 37C in a humidified incubator in 5% CO2 for 72 h, and 2 ul lysis buffer (20 mM Tris HCl, 10 mM EDTA, 0.16% saponin, 1.6% triton X, 10X SYBR Green I (supplied as 10,000X final concentration by Invitrogen) was added to each well. The plates were mixed for 25 sec with gentle shaking and incubated overnight at room temperature in the dark. The following morning, fluorescence intensity at 485(14) nm excitation and 535(25) nm emission wavelengths was measured on an EnVision (Perkin Elmer) plate reader. Plate reads were normalized relative to the control inhibitor (0.29 uM artemisinin) and vehicle (DMSO) wells present on each plate and then corrected by an algorithm using vehicle-only control plates at the beginning and end of the compound plate stack. References Shah, S. (2010). The Fever: how malaria has ruled humankind for 500,000 years. New York, Sarah Crichton Books. CDC web site, http://www.cdc.gov/malaria/about/biology/index.html Mu, J., Myers, R.A., Jiang, H., Liu, S., Ricklefs, S., Waisberg, M., Chotivanich, K., Wilairatana, P., Krudsood, S., White, N.J., et Plasmodium falciparum genome-wide scans for positive selection, recombination hot spots and resistance to antimalarial drugs Nature Genetics 2010, 42, pp 268-271 Bennett TN, Paguio, M., Gligorijevic, B., Seudieu, C., Kosar, A. D., Davidson, E., and Roepe, P. D. Novel, rapid, and inexpensive cell-based quantification of antimalarial drug efficacy Antimicrobial Agents Chemother. 2004, 48(5): pp 1807-10 Yuan J, Johnson RL, Huang RL, Wichterman J, Jiang HY, Hayton K, Fidock DA, Wellems TE, Inglese J, Austin CP, Su XZ. […]
Potency means the concentration at half of the fitted maximal effect.

Activity change, negative = inhibition, inactive:
COCCN1C(=O)N(C)[C@@H](c2ccccc2)C(C(C)=O)=C1C 1.27%
CCCCC1=CC2=CC(=O)C(C)(OC(=O)CC)C(=O)C2=CN1c1cccc(C#N)c1 (stereo not given) -1.34%
COC(=O)C1=C(C(=O)OC)[C@@H]2N(C)c3ccccc3[C@@]23C[C@@H](CO)N(C(=O)c2ccco2)C3=N1 -3.03%
COCCN1C(=O)N[C@@H](c2ccco2)C(C(=O)OC)=C1C -1.03%
COC(=O)C1=C(C(=O)OC)[C@@H]2N(Cc3ccccc3)c3ccccc3[C@@]23C[C@@H](C(=O)OC)N(C(=O)NCCBr)C3=N1 3.36%
C=CCN1C=C2C(=O)C(C)(OC(=O)CCC(=O)OC)C(=O)C=C2C=C1C1CC1 (stereo not given) -16.1%
Cc1ccc(S(=O)(=O)N[C@@H]2COC(=O)[C@@H](C)COC(=O)CC=C[C@H]2C)cc1 2.71%
C=CCOC(=O)N[C@H](C(C(=O)OC)=C(C)NCc1ccccc1)c1cccc(F)c1 5.07%
COC(=O)CCC(=O)OC1(C)C(=O)C2=CN(CC3CC3)C(c3ccc(OC)cc3)=CC2=C(Br)C1=O (stereo not given) -6.44%
CCN1C(=O)N[C@@H](c2ccccc2)C(C(=O)OC)=C1C 1.54%
CCOC(=O)CN1C(=O)N[C@@H](c2ccccc2)[C@H](C(=O)OC)[C@H]1C 5.78%
COC/C=C/C1=CC2=CC(=O)C(C)(OC(=O)c3cnc4ccccc4n3)C(=O)C2=CN1CC(C)C (stereo not given) 0.311%
COC(=O)C1=C(C(=O)OC)[C@@H]2N(C)c3ccccc3[C@@]23C[C@@H](C(=O)OC)N(S(=O)(=O)c2ccc(C)cc2)C3=N1 5.41%
COC(=O)CCCC1=CC2=CC(=O)C(C)(OC(=O)c3cccs3)C(=O)C2=CN1Cc1ccc2c(c1)OCO2 (stereo not given) 0.0446%
CCN1C(=O)N[C@@H](c2ccco2)C(C(C)=O)=C1C 0.505%
COC/C=C/C1=CC2=CC(=O)C(C)(OC(=O)c3cnc4ccccc4n3)C(=O)C2=CN1Cc1ccc(OC)cc1 (stereo not given) -1.13%
COC(=O)C1=C(C(=O)OC)[C@@H]2N(C)c3ccc(OC)cc3[C@@]23C[C@@H](C(=O)OC)N(C(=O)COCc2ccccc2)C3=N1 -0.039%
C=CC1=C2C=C(C3CC3)N(CCCN(CC)CC)C=C2C(=O)C(C)(OC(=O)c2ccco2)C1=O (stereo not given) 1.24%
CC[C@H](C)[C@@H](NC(=O)O[C@@H]1C(=O)c2cc(Br)ccc2O[C@H]1c1cccc(OC)c1)C(=O)OC -3.67%
CCN1C(=O)N[C@@H](c2cccc(F)c2)C(C(=O)OC)=C1C 3.24%
COC(=O)N[C@@H](c1cccc(C)c1)[C@]1(C(C)=O)CCCC1=O 2.12%
CC1(OC(=O)CCc2ccccc2)C(=O)C=C2C=C(c3ccc(C#N)cc3)N(C3CCCCC3)C=C2C1=O (stereo not given) 0.556%
COC/C=C/C1=CC2=CC(=O)C(C)(OC(=O)c3cnc4ccccc4n3)C(=O)C2=CN1c1ccc(CO)cc1 (stereo not given) -0.552%
COC(=O)C1=C(C)N(Cc2ccccc2)C(=O)NC1c1ccco1 (stereo not given) 0.494%
COC(=O)[C@H](Cc1ccccc1)NC(=O)O[C@@H]1C(=O)c2cc(OC)ccc2O[C@H]1c1cccc(OC)c1 -0.347%
CCOC(=O)CN1C(=O)N[C@@H](c2ccco2)C(C(=O)OC)=C1C -0.358%
COC(=O)C1=C(C(=O)OC)[C@@H]2N(C)c3ccccc3[C@@]23C[C@@H](C(=O)OC)N(C(C)=O)C3=N1 1.09%
COC/C=C/C1=CC2=CC(=O)C(C)(OC(=O)c3cnc4ccccc4n3)C(=O)C2=CN1Cc1ccccc1 (stereo not given) -0.229%
COC/C=C/C1=CC2=CC(=O)C(C)(OC(=O)c3cnc4ccccc4n3)C(=O)C2=CN1CCc1c[nH]c2ccccc12 (stereo not given) 4.29%
CCN1C(=O)N[C@@H](CCc2ccccc2)C(C(=O)OC)=C1C 5.77%
COC(=O)[C@@H]1[C@H](CCc2ccccc2)NC(=O)N(Cc2ccccc2)[C@H]1C -3.52%
COC(=O)CCC(=O)OC1(C)C(=O)C2=CN(C3CC3)C(c3ccc(OC)cc3)=CC2=C(Br)C1=O (stereo not given) -1.85%
COC(=O)[C@@H]1[C@H](CCc2ccccc2)NC(=O)N(Cc2ccccc2)[C@@H]1C 4.68%
CC(=O)C1=C(C)N(Cc2ccccc2)C(=O)N[C@H]1c1cccc(F)c1 -3.26%
C=CCN1C=C2C(=O)C(C)(OC(=O)C3CCCC3)C(=O)C(c3ccccc3)=C2C=C1CCCC(=O)OC (stereo not given) -3.52%
COC/C=C/C1=CC2=CC(=O)C(C)(OC(=O)c3cnc4ccccc4n3)C(=O)C2=CN1CC1CC1 (stereo not given) 4.77%
C[C@H]1Cc2c(COc3ccccc3)nc3c(c2CO1)CN(C(=O)Nc1cccc(C#N)c1)CC3 -0.127%

Potency, active:
CC1(C)O[C@@H](C(O)(c2cc(F)c(F)c(F)c2)c2cc(F)c(F)c(F)c2)[C@H](C(O)(c2cc(F)c(F)c(F)c2)c2cc(F)c(F)c(F)c2)O1 849 nM

Potency, inactive:
CC(=O)[C@@H]1[C@@H](C)N(Cc2ccccc2)C(=O)N[C@H]1c1cccc(C(F)(F)F)c1
COC(=O)CCCC1=CC2=CC(=O)C(C)(OC(=O)c3cccs3)C(=O)C2=CN1c1ccccc1 (stereo not given)
